Results reported in the supplement of paper PMC6411743.
± gives the standard deviation of the averaged measurements. Of roughly 6,500 targets only a part is listed; those with the largest changes were picked by preference.

The targets below were run with Nc1ncnc2c1ncn2[C@@H]1O[C@H](COP(=O)(O)OP(=O)(O)OP(=O)(O)O)[C@@H](O)[C@H]1O [adenosine triphosphate] (assay: NP40-soluble protein abundance relative to vehicle (solubility fold change) (ratio); higher = more soluble protein in presence of ATP). Conditions: concentration: 4mM.
How it was run: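 Values are fold changes against the detergent-processed vehicle, based on vsn-normalised intensities. Jurkat crude lysate was treated at eight concentrations from 0.1 to 10 mM (10 min at room temperature, then 3 min at 37 °C), solubilised with 0.8% NP40 and benzonase, ultracentrifuged and analysed by TMT-labelled LC-MS/MS over three independent experiments.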

Sequence of UniProt Q9BZF1 (Q9BZF1 whole entry, one chain of several): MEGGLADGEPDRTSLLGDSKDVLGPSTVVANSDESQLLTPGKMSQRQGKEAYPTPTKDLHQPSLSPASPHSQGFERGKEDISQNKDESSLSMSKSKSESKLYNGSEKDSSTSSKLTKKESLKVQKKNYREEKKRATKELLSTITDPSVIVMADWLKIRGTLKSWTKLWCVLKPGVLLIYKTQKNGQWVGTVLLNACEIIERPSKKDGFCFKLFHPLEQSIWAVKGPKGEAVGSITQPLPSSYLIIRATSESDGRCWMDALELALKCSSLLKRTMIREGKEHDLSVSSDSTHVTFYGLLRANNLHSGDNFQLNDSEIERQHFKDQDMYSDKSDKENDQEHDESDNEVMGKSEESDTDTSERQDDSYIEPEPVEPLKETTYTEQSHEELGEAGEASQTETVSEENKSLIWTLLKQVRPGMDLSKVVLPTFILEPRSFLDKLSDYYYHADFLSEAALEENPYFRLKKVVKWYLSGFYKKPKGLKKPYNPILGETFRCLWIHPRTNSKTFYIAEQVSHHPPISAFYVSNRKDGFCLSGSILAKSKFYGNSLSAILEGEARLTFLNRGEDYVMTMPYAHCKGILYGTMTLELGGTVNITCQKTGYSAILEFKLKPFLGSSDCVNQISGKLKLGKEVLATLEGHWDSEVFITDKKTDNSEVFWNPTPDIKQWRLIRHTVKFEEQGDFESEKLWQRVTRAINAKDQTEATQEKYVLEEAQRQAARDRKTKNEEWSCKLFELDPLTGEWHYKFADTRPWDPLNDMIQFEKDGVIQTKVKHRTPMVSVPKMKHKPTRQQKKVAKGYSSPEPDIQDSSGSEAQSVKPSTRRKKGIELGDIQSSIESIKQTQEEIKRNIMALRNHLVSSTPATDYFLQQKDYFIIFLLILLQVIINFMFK
Sequence of UniProt A7KAX9 (A7KAX9 whole entry): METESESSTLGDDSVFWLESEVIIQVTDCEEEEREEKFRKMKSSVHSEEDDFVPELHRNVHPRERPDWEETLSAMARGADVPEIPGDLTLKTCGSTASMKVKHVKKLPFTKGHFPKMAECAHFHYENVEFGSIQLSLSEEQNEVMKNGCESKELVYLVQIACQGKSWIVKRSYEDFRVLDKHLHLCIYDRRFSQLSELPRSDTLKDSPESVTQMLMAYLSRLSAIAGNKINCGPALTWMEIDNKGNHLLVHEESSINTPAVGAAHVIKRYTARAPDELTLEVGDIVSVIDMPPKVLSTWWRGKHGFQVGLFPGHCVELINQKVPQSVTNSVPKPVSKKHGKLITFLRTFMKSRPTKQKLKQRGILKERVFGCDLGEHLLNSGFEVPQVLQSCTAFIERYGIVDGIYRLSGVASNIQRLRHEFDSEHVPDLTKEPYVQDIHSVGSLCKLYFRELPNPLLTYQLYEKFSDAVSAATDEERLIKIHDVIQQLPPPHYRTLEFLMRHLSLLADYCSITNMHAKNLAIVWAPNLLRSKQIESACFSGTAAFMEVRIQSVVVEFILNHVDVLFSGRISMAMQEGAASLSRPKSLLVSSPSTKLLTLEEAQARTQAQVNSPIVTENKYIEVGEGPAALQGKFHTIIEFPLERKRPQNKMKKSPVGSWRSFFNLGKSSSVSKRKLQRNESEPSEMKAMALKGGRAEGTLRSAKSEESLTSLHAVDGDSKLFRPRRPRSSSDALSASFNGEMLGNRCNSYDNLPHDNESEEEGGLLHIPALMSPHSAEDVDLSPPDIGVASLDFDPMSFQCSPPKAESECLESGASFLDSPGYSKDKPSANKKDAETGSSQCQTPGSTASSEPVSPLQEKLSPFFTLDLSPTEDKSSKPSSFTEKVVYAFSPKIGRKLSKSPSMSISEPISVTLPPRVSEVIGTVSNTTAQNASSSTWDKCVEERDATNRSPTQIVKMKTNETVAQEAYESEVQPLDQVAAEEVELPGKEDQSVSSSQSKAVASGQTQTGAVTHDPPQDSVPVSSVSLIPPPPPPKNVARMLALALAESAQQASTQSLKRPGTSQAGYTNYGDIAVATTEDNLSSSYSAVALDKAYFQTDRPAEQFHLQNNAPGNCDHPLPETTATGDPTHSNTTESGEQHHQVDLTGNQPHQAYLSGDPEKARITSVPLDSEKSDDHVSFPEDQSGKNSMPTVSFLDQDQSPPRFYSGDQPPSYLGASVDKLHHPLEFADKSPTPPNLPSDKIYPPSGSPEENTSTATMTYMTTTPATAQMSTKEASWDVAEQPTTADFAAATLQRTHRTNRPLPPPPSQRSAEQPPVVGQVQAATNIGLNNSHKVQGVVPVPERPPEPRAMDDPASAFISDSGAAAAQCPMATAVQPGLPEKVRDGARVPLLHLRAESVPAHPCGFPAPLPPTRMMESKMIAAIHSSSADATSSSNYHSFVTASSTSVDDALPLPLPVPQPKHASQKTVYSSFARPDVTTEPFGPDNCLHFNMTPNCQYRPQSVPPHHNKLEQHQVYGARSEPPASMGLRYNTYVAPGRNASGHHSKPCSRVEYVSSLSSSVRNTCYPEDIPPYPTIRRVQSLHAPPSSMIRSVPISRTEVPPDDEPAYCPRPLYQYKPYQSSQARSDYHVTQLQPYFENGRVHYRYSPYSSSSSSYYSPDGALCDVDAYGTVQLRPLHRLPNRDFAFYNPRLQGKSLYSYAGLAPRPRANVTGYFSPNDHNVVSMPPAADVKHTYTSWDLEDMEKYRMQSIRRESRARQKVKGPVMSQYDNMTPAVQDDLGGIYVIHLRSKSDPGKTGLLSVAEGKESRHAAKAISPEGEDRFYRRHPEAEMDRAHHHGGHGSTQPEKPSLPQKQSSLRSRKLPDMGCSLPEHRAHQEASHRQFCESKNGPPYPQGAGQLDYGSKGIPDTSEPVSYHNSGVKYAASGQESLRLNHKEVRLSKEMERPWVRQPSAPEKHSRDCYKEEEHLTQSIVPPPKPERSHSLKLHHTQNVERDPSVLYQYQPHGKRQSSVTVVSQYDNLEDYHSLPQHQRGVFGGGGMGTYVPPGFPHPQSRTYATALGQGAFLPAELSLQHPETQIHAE
Sequence of UniProt P01130 (P01130 whole entry, one chain of several): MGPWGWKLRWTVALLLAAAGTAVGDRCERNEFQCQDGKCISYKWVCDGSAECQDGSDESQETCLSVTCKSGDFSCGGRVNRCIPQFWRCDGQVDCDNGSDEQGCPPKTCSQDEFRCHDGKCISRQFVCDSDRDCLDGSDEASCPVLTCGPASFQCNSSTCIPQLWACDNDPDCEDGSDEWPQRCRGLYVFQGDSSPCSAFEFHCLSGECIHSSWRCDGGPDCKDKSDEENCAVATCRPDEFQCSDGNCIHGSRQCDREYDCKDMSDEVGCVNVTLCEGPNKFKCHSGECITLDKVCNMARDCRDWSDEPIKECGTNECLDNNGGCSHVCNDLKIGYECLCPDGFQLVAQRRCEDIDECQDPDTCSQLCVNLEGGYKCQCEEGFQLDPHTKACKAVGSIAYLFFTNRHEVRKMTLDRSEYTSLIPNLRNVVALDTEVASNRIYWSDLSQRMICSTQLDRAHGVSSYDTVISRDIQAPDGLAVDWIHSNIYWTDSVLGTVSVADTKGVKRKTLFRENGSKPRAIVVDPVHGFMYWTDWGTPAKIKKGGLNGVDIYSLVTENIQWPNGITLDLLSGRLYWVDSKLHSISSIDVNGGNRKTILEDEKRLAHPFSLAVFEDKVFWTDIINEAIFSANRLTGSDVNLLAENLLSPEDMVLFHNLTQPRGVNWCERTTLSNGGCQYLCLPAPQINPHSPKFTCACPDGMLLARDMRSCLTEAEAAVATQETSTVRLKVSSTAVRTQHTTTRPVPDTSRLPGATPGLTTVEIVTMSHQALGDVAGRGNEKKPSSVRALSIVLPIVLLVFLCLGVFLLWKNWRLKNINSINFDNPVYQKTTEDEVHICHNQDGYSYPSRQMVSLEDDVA
Sequence of UniProt Q96EV2 (Q96EV2 whole entry, one chain of several): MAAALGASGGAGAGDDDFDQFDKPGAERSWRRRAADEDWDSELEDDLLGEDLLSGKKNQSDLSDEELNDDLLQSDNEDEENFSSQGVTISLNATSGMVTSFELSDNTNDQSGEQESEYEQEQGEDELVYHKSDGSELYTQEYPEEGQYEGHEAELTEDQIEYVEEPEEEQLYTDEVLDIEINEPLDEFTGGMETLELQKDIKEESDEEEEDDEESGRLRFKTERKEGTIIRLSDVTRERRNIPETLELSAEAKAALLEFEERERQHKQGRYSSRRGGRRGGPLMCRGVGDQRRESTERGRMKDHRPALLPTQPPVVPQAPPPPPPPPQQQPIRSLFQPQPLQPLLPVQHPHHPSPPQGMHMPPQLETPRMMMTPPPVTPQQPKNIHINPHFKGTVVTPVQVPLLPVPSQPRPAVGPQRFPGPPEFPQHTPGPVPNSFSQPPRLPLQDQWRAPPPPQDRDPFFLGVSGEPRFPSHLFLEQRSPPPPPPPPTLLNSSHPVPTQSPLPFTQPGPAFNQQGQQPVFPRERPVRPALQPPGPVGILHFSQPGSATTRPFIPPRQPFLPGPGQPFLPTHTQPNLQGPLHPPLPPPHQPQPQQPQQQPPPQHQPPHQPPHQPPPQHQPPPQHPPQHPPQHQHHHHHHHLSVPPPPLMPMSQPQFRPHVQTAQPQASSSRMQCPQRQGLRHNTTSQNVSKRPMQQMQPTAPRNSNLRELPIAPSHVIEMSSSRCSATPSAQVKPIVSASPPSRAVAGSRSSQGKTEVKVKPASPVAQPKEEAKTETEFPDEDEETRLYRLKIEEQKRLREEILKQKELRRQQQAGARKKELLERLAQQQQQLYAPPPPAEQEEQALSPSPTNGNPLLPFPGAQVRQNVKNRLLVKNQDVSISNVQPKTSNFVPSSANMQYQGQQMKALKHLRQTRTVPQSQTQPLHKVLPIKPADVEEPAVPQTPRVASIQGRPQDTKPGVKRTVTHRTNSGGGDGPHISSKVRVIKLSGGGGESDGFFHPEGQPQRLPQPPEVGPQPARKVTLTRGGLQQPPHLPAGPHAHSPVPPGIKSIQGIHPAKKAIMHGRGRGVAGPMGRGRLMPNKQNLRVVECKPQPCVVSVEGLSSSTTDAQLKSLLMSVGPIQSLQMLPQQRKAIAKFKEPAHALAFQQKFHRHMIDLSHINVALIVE

Target	NP40-soluble protein abundance
E7EQI7|Q12768 (UniProt Q12768)	1.05 ± 0.076
XYLB (UniProt O75191)	0.984 ± 0.097
H7C0H2|Q96EV2|H0Y3K4 (UniProt Q96EV2)	0.956 ± 0.086
H3BPD5|P78549|P78549-2|P78549-3 (UniProt P78549)	1.3 ± 0.1
J3KTL2|Q07955 (UniProt Q07955)	1.7 ± 0.11
G3XAG1|Q96ME7|Q96ME7-3 (UniProt Q96ME7)	1.58 ± 0.019
E9PJN1|O75676|O75676-2 (UniProt O75676)	1.34 ± 0.17
H0YM92|J3KMZ9|P01130|P01130-5|H0YMD1|P01130-4 (UniProt P01130)	0.981 ± 0.023
J3KPF0 (UniProt Q9Y4D8)	1.05 ± 0.025
DYNC1LI2 (UniProt O43237)	0.905 ± 0.047
F8WCD0|Q8NC42 (UniProt Q8NC42)	1.08 ± 0.076
MAN2B1 (UniProt O00754)	0.957 ± 0.023
A0A0A0MTB8|Q8NI36 (UniProt Q8NI36)	1.68 ± 0.13
A0A0C4DGQ5|P04632 (UniProt P04632)	0.923 ± 0.022
B7ZBA0|Q8NI27 (UniProt Q8NI27)	1.89 ± 0.076
UniProt A7KAX9|A7KAX9-2	0.908 ± 0.0074
H0YLE6|Q9NWH9|H0YNF3 (UniProt Q9NWH9)	0.993 ± 0.038
A0A0D9SEU5|Q6VN20|Q6VN20-3|R4GMX8 (UniProt Q6VN20)	0.979 ± 0.02

Target	NP40-soluble protein abundance
I3L0W4|Q96F10 (UniProt Q96F10)	0.962 ± 0.073
UniProt E9PSI1	0.981 ± 0.015
K7ELH7|K7ENE2|Q8IVV7 (UniProt Q8IVV7)	1 ± 0.032
G3V0I5|P49821|P49821-2 (UniProt P49821)	0.944 ± 0.033
E9PJI1|Q92993-3|Q92993-4|Q92993|Q92993-2 (UniProt Q92993)	1.13 ± 0.17
G3XAC1|Q9BXS9|Q9BXS9-3|Q9BXS9-7|A0A0C4DFT5|Q9BXS9-4|Q9BXS9-5 (UniProt Q9BXS9)	0.918 ± 0.073
ZNHIT1 (UniProt O43257)	1.27 ± 0.042
UniProt O75081|O75081-2|O75081-4	0.907 ± 0.052
I3L1H5|Q9BZG8 (UniProt Q9BZG8)	0.987 ± 0.16
E9PHG5|Q6UW02 (UniProt Q6UW02)	1.04 ± 0.13
B4DT96|C9JYA1|O15504|O15504-2 (UniProt O15504)	1.29 ± 0.17
UniProt O15169|O15169-2	0.982 ± 0.19
F8W060|Q9BZF1 (UniProt Q9BZF1)	0.939 ± 0.018
PDXK (UniProt O00764)	1.01 ± 0.066
B0QY89|Q9Y262 (UniProt Q9Y262)	1.23 ± 0.075
J3KTE4|J3QR09|P84098 (UniProt P84098)	0.968 ± 0.07
TMEM120B (UniProt A0PK00)	1.04 ± 0.09
SLC25A20 (UniProt O43772)	0.943 ± 0.012

Same assay, conditions: concentration: 6mM

Target	NP40-soluble protein abundance
E7EQI7|Q12768 (UniProt Q12768)	0.962 ± 0.11
XYLB (UniProt O75191)	0.965 ± 0.069
H7C0H2|Q96EV2|H0Y3K4 (UniProt Q96EV2)	0.982 ± 0.075
H3BPD5|P78549|P78549-2|P78549-3 (UniProt P78549)	1.51 ± 0.2
J3KTL2|Q07955 (UniProt Q07955)	1.93 ± 0.19
G3XAG1|Q96ME7|Q96ME7-3 (UniProt Q96ME7)	1.71 ± 0.061
E9PJN1|O75676|O75676-2 (UniProt O75676)	1.35 ± 0.17
H0YM92|J3KMZ9|P01130|P01130-5|H0YMD1|P01130-4 (UniProt P01130)	0.966 ± 0.029
J3KPF0 (UniProt Q9Y4D8)	1.01 ± 0.1
DYNC1LI2 (UniProt O43237)	0.959 ± 0.14
F8WCD0|Q8NC42 (UniProt Q8NC42)	1.03 ± 0.029
MAN2B1 (UniProt O00754)	0.887 ± 0.057
A0A0A0MTB8|Q8NI36 (UniProt Q8NI36)	1.86 ± 0.23
A0A0C4DGQ5|P04632 (UniProt P04632)	0.884 ± 0.039
B7ZBA0|Q8NI27 (UniProt Q8NI27)	2.09 ± 0.2
UniProt A7KAX9|A7KAX9-2	0.907 ± 0.024
H0YLE6|Q9NWH9|H0YNF3 (UniProt Q9NWH9)	1.11 ± 0.059
A0A0D9SEU5|Q6VN20|Q6VN20-3|R4GMX8 (UniProt Q6VN20)	0.996 ± 0.11

Target	NP40-soluble protein abundance
I3L0W4|Q96F10 (UniProt Q96F10)	0.963 ± 0.064
UniProt E9PSI1	0.939 ± 0.037
K7ELH7|K7ENE2|Q8IVV7 (UniProt Q8IVV7)	0.867 ± 0.075
G3V0I5|P49821|P49821-2 (UniProt P49821)	0.94 ± 0.056
E9PJI1|Q92993-3|Q92993-4|Q92993|Q92993-2 (UniProt Q92993)	1.1 ± 0.19
G3XAC1|Q9BXS9|Q9BXS9-3|Q9BXS9-7|A0A0C4DFT5|Q9BXS9-4|Q9BXS9-5 (UniProt Q9BXS9)	0.885 ± 0.022
ZNHIT1 (UniProt O43257)	1.3 ± 0.037
UniProt O75081|O75081-2|O75081-4	0.888 ± 0.14
I3L1H5|Q9BZG8 (UniProt Q9BZG8)	0.898 ± 0.12
E9PHG5|Q6UW02 (UniProt Q6UW02)	1.02 ± 0.17
B4DT96|C9JYA1|O15504|O15504-2 (UniProt O15504)	1.43 ± 0.42
UniProt O15169|O15169-2	1.07 ± 0.18
F8W060|Q9BZF1 (UniProt Q9BZF1)	0.927 ± 0.046
PDXK (UniProt O00764)	0.935 ± 0.14
B0QY89|Q9Y262 (UniProt Q9Y262)	1.35 ± 0.072
J3KTE4|J3QR09|P84098 (UniProt P84098)	0.966 ± 0.043
TMEM120B (UniProt A0PK00)	0.894 ± 0.12
SLC25A20 (UniProt O43772)	0.822 ± 0.099
